Assay results taken from PubChem BioAssay (Tox21).
Results filed as inconclusive are left out. The source made the active and inactive calls. Unless noted, the call rests on the fitted dose curve; in most records, active means well fitted curve in the direction sought with a large enough effect in the repeat runs; inconclusive means weak or mixed curves; inactive means no such curve, though single readings can be large; an effect the other way counts as inactive or inconclusive.

What was measured:
[1] = qHTS assay to identify small molecule antagonists of the glucocorticoid receptor (GR) signaling pathway - cell viability counter screen (AID 720693); further: nearly all actives have a fitted effect of over 55% in size
[2] = qHTS assay for identifying genotoxic compounds that show differential cytotoxicity against isogenic chicken DT40 cell lines with known DNA damage response pathways - wild type cell line (AID 743012); further: nearly all actives have a fitted effect of over 60% in size; further: potency means the concentration at half of the fitted maximal effect
Method in brief: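 Wild-type DT40 cells (300/well) exposed to compounds for 40 hours at 37 C/5% CO2. Viability read by CellTiter-Glo luminescence after 30 min at room temperature.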

[3] = qHTS assay for identifying genotoxic compounds that show differential cytotoxicity against isogenic chicken DT40 cell lines with known DNA damage response pathways - Rev3 mutant cell line (AID 743014); further: nearly all actives have a fitted effect of over 55% in size; further: potency means the concentration at half of the fitted maximal effect
[4] = qHTS assay for identifying genotoxic compounds that show differential cytotoxicity against isogenic chicken DT40 cell lines with known DNA damage response pathways - Rad54/Ku70 mutant cell line (AID 743015); further: nearly all actives have a fitted effect of over 60% in size; further: potency means the concentration at half of the fitted maximal effect
[5] = qHTS assay to identify small molecule antagonists of the androgen receptor (AR) signaling pathway - cell viability counter screen (AID 743033; further: nearly all actives have a fitted effect of over 45% in size)
[6] = qHTS assay to identify small molecule antagonists of the androgen receptor (AR) signaling pathway using the MDA cell line - cell viability counter screen (AID 743041; further: nearly all actives have a fitted effect of over 45% in size)
Method in brief: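 R1881-driven MDA-kb2 AR-luc cells, 3,000/well, were dosed with library compounds for 16 h; cell health came from CellTiter-Fluor fluorescence in the reporter wells.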

[7] = qHTS assay to identify small molecule antagonists of the thyroid receptor (TR) signaling pathway - cell viability counter screen (AID 743064); further: nearly all actives have a fitted effect of over 50% in size; further: potency means the concentration at half of the fitted maximal effect
Method in brief: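 GH3.TRE-Luc rat pituitary cells dosed after 4 hr plating, co-stimulated with T3 at 1 nM final, incubated 23.5 h at 37 C. Viability measured in the same wells by CellTiter-Fluor fluorescence after 30 min further at 37 C.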

[8] = qHTS assay to identify small molecule antagonists of the thyroid receptor (TR) signaling pathway (AID 743065); further: nearly all actives have a fitted effect of over 55% in size; further: potency means the concentration at half of the fitted maximal effect
Method in brief: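 Antagonism measured as loss of luciferase signal in GH3 cells stably carrying a TRE-luciferase reporter, co-treated with compound and T3 (1 nM final) for 23.5 h at 37 C. Viability was read in the same well by CellTiter-Fluor.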

[9] = tested on: thyroid hormone receptor (rat, GH3 cells); assay: qHTS assay to identify small molecule agonists of the thyroid receptor (TR) signaling pathway (AID 743066; calls by dose curve)
[10] = target: Estrogen receptor (Homo sapiens) (UniProt P03372); assay: qHTS assay to identify small molecule antagonists of the estrogen receptor alpha (ER-alpha) signaling pathway (AID 743069; active means well fitted curve in the direction sought with a large enough effect in the signal ratio in the repeat runs, not every such curve was filed as active; the % refers to the signal ratio)
Chain of Estrogen receptor (Homo sapiens) (P03372 whole entry, looked up): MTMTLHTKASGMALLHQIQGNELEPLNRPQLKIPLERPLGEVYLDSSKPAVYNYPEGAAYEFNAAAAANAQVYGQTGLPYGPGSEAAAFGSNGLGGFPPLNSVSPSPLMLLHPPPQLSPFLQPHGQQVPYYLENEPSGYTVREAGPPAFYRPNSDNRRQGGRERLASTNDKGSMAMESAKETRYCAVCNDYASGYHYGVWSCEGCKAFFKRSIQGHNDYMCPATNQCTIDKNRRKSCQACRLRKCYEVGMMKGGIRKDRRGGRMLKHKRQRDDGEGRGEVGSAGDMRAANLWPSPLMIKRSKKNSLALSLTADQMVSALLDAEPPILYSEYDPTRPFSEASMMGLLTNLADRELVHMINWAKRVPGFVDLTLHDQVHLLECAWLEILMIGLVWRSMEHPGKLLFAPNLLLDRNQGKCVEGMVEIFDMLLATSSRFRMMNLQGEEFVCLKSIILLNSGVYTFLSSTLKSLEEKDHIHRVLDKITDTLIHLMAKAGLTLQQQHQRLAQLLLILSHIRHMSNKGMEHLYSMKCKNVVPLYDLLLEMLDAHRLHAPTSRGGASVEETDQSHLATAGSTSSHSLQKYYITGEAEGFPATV
Method in brief: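 Compound effects are measured against 17beta-estradiol stimulation in HEK293 cells with a UAS-controlled beta-lactamase reporter for ER-alpha. Exposure lasts 18 hr at 37C; LiveBLAzer B/G FRET substrate follows for 2 hr at room temperature.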

[11] = qHTS assay to identify small molecule antagonists of the estrogen receptor alpha (ER-alpha) signaling pathway - cell viability counter screen (AID 743074; calls by dose curve;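 further: HEK293 cells carrying ER-alpha-UAS-bla reporter stimulated with 17beta-estradiol; nearly all actives have a fitted effect of over 45% in size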)
[12] = target: Estrogen receptor (Homo sapiens) (UniProt P03372); assay: qHTS assay to identify small molecule agonists of the estrogen receptor alpha (ER-alpha) signaling pathway (AID 743075; calls by dose curve)
[13] = qHTS assay to identify small molecule antagonists of the estrogen receptor alpha (ER-alpha) signaling pathway using the BG1 cell line (AID 743080; calls by dose curve;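 further: BG1 cells stimulated with 17beta-estradiol alongside compound; series mostly up to about 70 µM; nearly all actives have a fitted effect of over 25% in size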)
Method in brief: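 BG1-Luc-4E2 cells (endogenous full-length ER-alpha, stable 4×ERE-luciferase) were starved 5 days in phenol-red-free medium with 10% charcoal-stripped FBS, plated 24 h, then given compound plus 17beta-estradiol for 21.5 h at 37 C; ONE-Glo luminescence read after 30 min.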

[14] = qHTS assay to identify small molecule antagonists of the estrogen receptor alpha (ER-alpha) signaling pathway using the BG1 cell line - cell viability counter screen (AID 743081);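 further: compound given together with 17beta-estradiol as the ER stimulus; series mostly up to about 70 µM; nearly all actives have a fitted effect of over 45% in size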
Aromatase (Homo sapiens) = Aromatase (Homo sapiens) (UniProt P11511); assay: qHTS assay to identify aromatase inhibitors (AID 743083); further: series mostly up to about 70 µM; nearly all actives have a fitted effect of over 55% in size
Chain of Aromatase (Homo sapiens) (P11511 whole entry, looked up): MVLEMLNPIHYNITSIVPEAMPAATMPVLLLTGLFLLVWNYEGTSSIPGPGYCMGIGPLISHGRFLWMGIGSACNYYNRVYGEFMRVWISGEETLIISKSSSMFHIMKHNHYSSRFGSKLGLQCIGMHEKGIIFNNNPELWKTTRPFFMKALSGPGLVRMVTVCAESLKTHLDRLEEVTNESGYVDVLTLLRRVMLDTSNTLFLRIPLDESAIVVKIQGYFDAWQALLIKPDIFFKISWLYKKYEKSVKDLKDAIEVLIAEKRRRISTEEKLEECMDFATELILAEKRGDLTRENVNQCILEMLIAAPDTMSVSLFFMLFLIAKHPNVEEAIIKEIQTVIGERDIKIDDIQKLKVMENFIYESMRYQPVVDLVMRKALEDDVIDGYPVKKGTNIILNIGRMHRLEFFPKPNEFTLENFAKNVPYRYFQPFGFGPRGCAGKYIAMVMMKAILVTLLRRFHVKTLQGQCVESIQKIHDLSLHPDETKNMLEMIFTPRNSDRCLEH

[15] = target: Estrogen receptor (Homo sapiens) (UniProt P03372); assay: qHTS assay to identify small molecule agonists of the estrogen receptor alpha (ER-alpha) signaling pathway using the BG1 cell line (AID 743079); further: nearly all actives have a fitted effect of over 20% in size; further: potency means the concentration at half of the fitted maximal effect
[16] = target: Androgen receptor (Homo sapiens) (UniProt P10275); assay: qHTS assay to identify small molecule antagonists of the androgen receptor (AR) signaling pathway (AID 743035; active means well fitted inhibition curve with a large enough effect in the signal ratio in the repeat runs, not every such curve was filed as active; the % refers to the signal ratio)
Chain of Androgen receptor (Homo sapiens) (P10275 whole entry, looked up): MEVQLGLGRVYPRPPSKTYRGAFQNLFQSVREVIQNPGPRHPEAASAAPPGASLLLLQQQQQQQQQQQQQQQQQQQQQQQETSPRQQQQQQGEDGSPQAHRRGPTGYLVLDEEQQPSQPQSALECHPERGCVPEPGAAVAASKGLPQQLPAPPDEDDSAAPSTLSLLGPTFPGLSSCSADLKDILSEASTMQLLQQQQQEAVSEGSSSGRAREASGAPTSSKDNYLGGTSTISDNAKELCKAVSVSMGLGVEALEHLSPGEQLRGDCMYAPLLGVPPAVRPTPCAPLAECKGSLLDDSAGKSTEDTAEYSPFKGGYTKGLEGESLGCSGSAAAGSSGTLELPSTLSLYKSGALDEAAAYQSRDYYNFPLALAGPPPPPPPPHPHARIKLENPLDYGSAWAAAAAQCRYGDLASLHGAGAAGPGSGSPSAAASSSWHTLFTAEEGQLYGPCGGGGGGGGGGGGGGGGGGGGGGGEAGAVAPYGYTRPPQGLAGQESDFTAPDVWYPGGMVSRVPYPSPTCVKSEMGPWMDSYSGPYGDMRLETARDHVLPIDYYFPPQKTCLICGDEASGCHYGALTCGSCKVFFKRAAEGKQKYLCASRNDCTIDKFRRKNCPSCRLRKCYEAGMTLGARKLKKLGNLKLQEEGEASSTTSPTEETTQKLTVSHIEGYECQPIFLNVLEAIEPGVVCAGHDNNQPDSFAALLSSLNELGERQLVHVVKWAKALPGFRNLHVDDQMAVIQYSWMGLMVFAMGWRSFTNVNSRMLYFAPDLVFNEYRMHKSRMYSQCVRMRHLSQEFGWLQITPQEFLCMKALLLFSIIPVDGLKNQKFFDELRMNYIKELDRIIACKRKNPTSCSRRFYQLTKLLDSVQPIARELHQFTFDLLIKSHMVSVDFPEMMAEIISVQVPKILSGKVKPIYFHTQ
Method in brief: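 HEK293 cells stably carrying UAS-beta-lactamase reporter, 2,000/well, given compounds plus R1881 agonist and incubated 16 h at 37C. LiveBLAzer B/G FRET substrate then added for 2 h at room temperature before fluorescence reading.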

[17] = target: Androgen receptor (Homo sapiens) (UniProt P10275); assay: qHTS assay to identify small molecule agonists of the androgen receptor (AR) signaling pathway (AID 743036; active means well fitted activation curve with a large enough effect in the signal ratio in the repeat runs, with a control signal flat, not every such curve was filed as active; the % refers to the signal ratio)
Method in brief: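 AR-UAS-bla HEK293 cells, plated 4 h before dosing, were treated with compound for 16 h at 37C. beta-Lactamase reporter read after 2 h with LiveBLAzer B/G FRET substrate at room temperature.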

[18] = target: Androgen receptor (Homo sapiens) (UniProt P10275); assay: qHTS assay to identify small molecule agonists of the androgen receptor (AR) signaling pathway using the MDA cell line (AID 743040; further: nearly all actives have a fitted effect of over 20% in size)
Method in brief: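 After a 5 h incubation at 37C and 0% CO2, MDA-kb2 reporter cells were dosed with compounds in DMSO and kept 16 h under the same conditions. Luciferase activity was then read as luminescence with ONE-Glo.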

[19] = target: Androgen receptor (Homo sapiens) (UniProt P10275); assay: qHTS assay to identify small molecule antagonists of the androgen receptor (AR) signaling pathway using the MDA cell line (AID 743042; further: nearly all actives have a fitted effect of over 55% in size)
Method in brief: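 Antagonist mode: compounds plus R1881 agonist added to MDA-kb2 AR-luc cells, incubated 16 h at 37C. Luciferase reporter luminescence quantified, with multiplexed CellTiter-Fluor readout for cell viability.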

Measured: Potency

CCC(O)C(C)(C)C (centres undefined)
not listed: [15] | [16] | [17] | [18] | [19]
inactive: all other assays above

CCC1Nc2cc(Cl)c(S(N)(=O)=O)cc2S(=O)(=O)N1 (centres undefined)
inactive: [1] | [2] | [3] | [4] | [5] | [6] | [7] | [8] | [9] | [11] | Aromatase (Homo sapiens)

CCOC(=O)CCc1ccccc1
not listed: [10] | [12] | [13] | [15] | [16] | [17] | [18] | [19]
inactive: all other assays above

COC(=O)CCC(=O)O
not listed: [13] | [16] | [17] | [18] | [19]
inactive: all other assays above

Cc1ccc2c(c1)c1c3n2CCNC3CCC1 (centres undefined)
inactive: [1] | [5] | [6] | [11] | [14] | Aromatase (Homo sapiens)
active: [2] 11.9 µM | [3] 11.9 µM | [4] 16.8 µM | [7] 11.9 µM | [8] 23.7 µM

O=C(c1ccc2c(c1)C(=O)OC2=O)c1ccc2c(c1)C(=O)OC2=O
not listed: [10] | [12] | [13] | [15] | [16] | [17] | [18] | [19]
inactive: all other assays above

CNCc1ccccc1
not listed: [10] | [12] | [13] | [15] | [16] | [17] | [18] | [19]
inactive: all other assays above

CC(C)CCC(=O)CCC(C)C
active: [2] 68.6 µM | [3] 68.6 µM | [4] 61.1 µM
not listed: [11] | [16] | [17] | [18] | [19]
inactive: all other assays above

CC(C)c1ccccc1O
not listed: [10] | [12] | [13] | [15] | [16] | [17] | [18] | [19]
inactive: all other assays above

CCCCOC(=O)C(=O)OCCCC
inactive: [1] | [2] | [3] | [4] | [5] | [6] | [7] | [8] | [9] | [14] | Aromatase (Homo sapiens)

CCCC(C)CC (centres undefined)
not listed: [10] | [12] | [13] | [15] | [16] | [17] | [18] | [19]
inactive: all other assays above

Nc1c(NC/C=C\COc2cc(CN3CCCCC3)ccn2)c(=O)c1=O
inactive: [1] | [2] | [3] | [4] | [5] | [6] | [11] | Aromatase (Homo sapiens)
active: [7] 23.7 µM

CCCCCCCCCOCC1CO1 (centres undefined)
inactive: [1] | [2] | [3] | [4] | [5] | [6] | [7] | [8] | [9] | [11] | [14]

CC(=O)c1ccc2c(c1)CCCC2
not listed: [12] | [15] | [16] | [17] | [18] | [19]
inactive: all other assays above

CCCO
not listed: [4] | [16] | [17] | [18] | [19]
inactive: all other assays above

CC(=O)Nc1ccc(C)cc1
not listed: [4] | [15] | [16] | [17] | [18] | [19]
inactive: all other assays above

NC(=O)NC(=O)Cc1ccccc1
active: [15] 33.5 µM
not listed: [5] | [16] | [17] | [18] | [19]
inactive: all other assays above

CO[Si](CCCS)(OC)OC
not listed: [4] | [16] | [17] | [18] | [19]
inactive: all other assays above

CC(=O)OC(C)(C)Cc1ccccc1
inactive: [1] | [2] | [3] | [5] | [6] | [7] | [8] | [9] | [11] | [14]

CCCCC(C)C(=O)O (centres undefined)
inactive: [1] | [2] | [3] | [5] | [6] | [7] | [8] | [9] | [11] | [14] | Aromatase (Homo sapiens)

CC(=O)OC(C(=O)c1ccccc1)c1ccccc1 (centres undefined)
not listed: [4] | [7] | [15]
inactive: all other assays above

O=C1CC[C@H](C(=O)N2CCCCC2)N1
inactive: [1] | [2] | [3] | [4] | [5] | [6] | [12] | [15] | [13] | Aromatase (Homo sapiens)
